According to PubChem BioAssay (EPA / NIEHS):
Activity calls are given as the source filed them. How the source made its calls: active means hit-call score of the fitted dose curve at least 0.9, where 1 is the maximum; inactive means score below 0.9.

Assay: ATG_M_19_CIS: Attagene CIS-FACTORIAL HepG2 Assay for M19 Transcription Factor (Internal Marker) (AID 2282939)
Conditions: HepG2 Attagene CIS-FACTORIAL M19 internal marker reporter; actives raise or lower the signal
Method: ATG_CIS is a cell-based, multiplexed-readout assay that uses HepG2, a human liver cell line, with measurements taken at 24 hours after chemical dosing in a 24-well plate.ATG_M_19_CIS is one of 52 assay component(s) measured or calculated from the ATG_CIS assay. It is designed to make measurements of mRNA induction, a form of inducible reporter, as detected with fluorescence intensity signals by Reverse transcription polymerase chain reaction (RT-PCR) and Capillary electrophoresis technology.Data from the assay component ATG_M_19_CIS was analyzed into 1 assay endpoint. This assay endpoint, ATG_M_19_CIS, was analyzed with bidirectional fitting relative to DMSO as the negative control and baseline of activity. Using a type of inducible reporter, measures of mRNA for gain or loss-of-signal activity can be used to understand the background control at the transcription factor-level as they relate to the gene . Furthermore, this assay endpoint can be referred to as a secondary readout, because this assay has produced multiple assay endpoints where this one serves a background control function. To generalize the intended target to other relatable targets, this assay endpoint is annotated to the background measurement intended target family, where the subfamily is internal marker.
Human liver HepG2 cells are transiently transfected with multiple reporter transcription units (MRTUs) in 6-well plates using FuGene 6 reagent (Roche; 3 ml FuGene/1 mg DNA). The MRTU constructs are regulated by a cis-regulating element (promoter). […] A major difference between the CIS and TRANS system is that in CIS activities of endogenous TFs are measured, whereas the TRANS assay evaluates changes in activities of exogenous, chimeric NR-Gal4 proteins. […] At the end of 24 hour incubation, total RNA was isolated using TriZol reagent (Invitrogen). The isolated RNA is then reverse-transcribed using oligo(dT) primer and Mo-MLV reverse transcriptase (Invitrogen) with DNAse I (Ambion) treatment for 30 min. The one-tenth of the produced cDNA was amplified by PCR using Taq DNA polymerase (Invitrogen) and two reporter sequence-specific primers. The PCR products were fluorescently labeled by primer extension with 6-arboxyfluorescein (6-FAM) 5'-labeled reporter sequence-specific primer (2 min at 95 C, 20 s at 68 C and 10 min at 72 C) and these products were digested with 5U of HpaI (New England Biolabs) for 2h at 37 C. The fragments were purified using Qiaquick PCR columns (Qiagen), analyzed on an ABI 3130xL genetic analyzer (Applied Biosystems) with peak positions identified by using a set of X-rhodamine (ROX)-labeled MapMarker1000 molecular weight standards (BioVentures). The raw capillary electrophoresis data was processed using Attagraph software (Attagene).

Question: With `CC(=O)c1cccnc1` as the compound, how does the outcome read?
Answer: inactive

Question: With `CCn1cc(C(=O)O)c(=O)c2ccc(C)nc21` as the compound, how does the outcome read?
Answer: inactive

Question: For `O=[N+]([O-])c1cc(N(CCO)CCO)ccc1NCCO`, which outcome is on record?
Answer: inactive

Question: For `CC1=CC[C@@H]2C[C@H]1C2(C)C`, which outcome is on record?
Answer: inactive

Question: With `CC(=O)C1=C(C)[C@@H]2C[C@@]3(C1)[C@H](C)CC[C@H]3C2(C)C` as the compound, how does the AC50 read?
Answer: 100 µM (active)

Question: For `CC1(C)[C@H](C=C(Cl)Cl)[C@H]1C(=O)OCc1cccc(Oc2ccccc2)c1`, which outcome is on record?
Answer: inactive

Question: For `CC(=O)N(C)C`, which outcome is on record?
Answer: inactive

Question: For `CCCCCCCCSCc1cc(C)c(O)c(CSCCCCCCCC)c1`, which outcome is on record?
Answer: inactive

Question: Which outcome does the source give for `OCCCO` here?
Answer: inactive

Question: Which outcome does the source give for `C1CCCNCC1` here?
Answer: inactive

Question: With `CCCCCCCOC(C)=O` as the compound, how does the outcome read?
Answer: inactive

Question: Which outcome does the source give for `CC(CCO)CC(C)(C)C` (stereo not given) here?
Answer: inactive

Question: With `COc1ccc(OC)cc1` as the compound, how does the outcome read?
Answer: inactive

Question: With `CCCCCCCC(=O)N(C)C` as the compound, how does the outcome read?
Answer: inactive

Question: For `O=Cc1ccccc1O`, which outcome is on record?
Answer: inactive

Question: With `C=COCC1CCC(COC=C)CC1` (stereo not given) as the compound, how does the outcome read?
Answer: inactive

Question: Which outcome does the source give for `c1coc(CNc2ncnc3nc[nH]c23)c1` here?
Answer: inactive

Question: Which outcome does the source give for `C1=COCCC1` here?
Answer: inactive

Question: Which outcome does the source give for `CC(C)N1C(=O)c2ccccc2C1=O` here?
Answer: inactive

Question: Which outcome does the source give for `C/C=C(\C)C(=O)OC/C=C(\C)CCC=C(C)C` here?
Answer: inactive

Question: Which outcome does the source give for `CCCCCCCC1CCCC1=O` (stereo not given) here?
Answer: inactive

Question: With `CC/C=C\CCCCO` as the compound, how does the outcome read?
Answer: inactive

Question: Which outcome does the source give for `CN(C)C(=O)Nc1ccccc1` here?
Answer: inactive

Question: With `c1ccc(OCCOc2ccccc2)cc1` as the compound, how does the outcome read?
Answer: inactive

Question: With `CC=CC(=O)C1=C(C)C=CCC1(C)C` as the compound, how does the outcome read?
Answer: inactive

Question: Which outcome does the source give for `COC(=O)C(C)Oc1ccc(Oc2ncc(C(F)(F)F)cc2Cl)cc1` (stereo not given) here?
Answer: inactive

Question: Which outcome does the source give for `CCO[Si](CC)(OCC)OCC` here?
Answer: inactive

Question: For `CCOC(=O)COC(=O)c1ccccc1C(=O)OCC`, which outcome is on record?
Answer: inactive

Question: With `CCCc1ccc(N)cc1` as the compound, how does the outcome read?
Answer: inactive

Question: For `CCCCCCOC(C)=O`, which outcome is on record?
Answer: inactive

Question: For `CCOCC(C)O` (stereo not given), which outcome is on record?
Answer: inactive

Question: Which outcome does the source give for `CC(=O)OC(C)(C)C1CC=C(C)CC1` (stereo not given) here?
Answer: inactive

Question: Which outcome does the source give for `Cc1ccccc1S` here?
Answer: inactive

Question: Which outcome does the source give for `C=C(C)C(=O)OCCOCCOC(=O)C(=C)C` here?
Answer: inactive

Question: For `CC(C)=CC(=O)O`, which outcome is on record?
Answer: inactive

Question: Which outcome does the source give for `COc1ccc(N)c(C)c1` here?
Answer: inactive

Question: Which outcome does the source give for `CN(C)CCC=C1c2ccccc2CCc2ccccc21` here?
Answer: inactive

Question: For `CC(=O)c1ccc2ccccc2c1`, which outcome is on record?
Answer: inactive

Question: With `CCOC(=O)CC1(C)OCC(C)O1` (stereo not given) as the compound, how does the outcome read?
Answer: inactive

Question: For `c1ccc2scnc2c1`, which outcome is on record?
Answer: inactive
